# Laboratory results: PubChem BioAssay AID1159580 (chemical genetic matrix, 2015)
# The whole screen tested about 5,500 compounds, of which about 2,000 (36%) were called active. Inconclusive results (about 18%) are left out. This is one part of the list. Unmarked numbers belong to inactive results. Rule as the data show it: active = normalized growth mostly below about 0.91 (no sharp cut-off); inconclusive = no clear call, values can overlap the other calls; inactive = mostly above about 0.92.
# Experiment: chemical genetic growth profiling, strain panel (AID 1159580);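 also: tested at 20 µM; growth read once vehicle control cultures reached saturation at 30 °C; 1 = growth at the plate median or of vehicle wells; lower values mean less growth of the strain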
# Settings: S. cerevisiae deletion strains, growth OD
# [1] = locus YJL187C, strain SWE1, active compounds read low
smiles,measurement,setting,value
Nc1ccc(N=Nc2ccc(S(N)(=O)=O)cc2)c2ccccc12,normalized growth,"locus YAL013W, strain DEP1, active compounds read low",0.999
same,normalized growth,"locus YBR229C, strain ROT2, active compounds read low",1
same,normalized growth,"locus YCL061C, strain MRC1, active compounds read low",0.998
same,normalized growth,"locus YDL101C, strain DUN1, active compounds read low",0.98
same,normalized growth,"locus YDR150W, strain NUM1, active compounds read low",0.906
same,normalized growth,"locus YEL061C, strain CIN8, active compounds read low",0.989
same,normalized growth,"locus YGR078C, strain PAC10, active compounds read low",1
same,normalized growth,"locus YGR229C, strain SMI1, active compounds read low",1
same,normalized growth,"locus YHR030C, strain SLT2, active compounds read low",1.04
same,normalized growth,"locus YHR087W, strain rtc3, active compounds read low",0.995
same,normalized growth,[1],1.01
same,normalized growth,"locus YJR043C, strain POL32, active compounds read low",1
same,normalized growth,"locus YJR075W, strain HOC1, active compounds read low",1.02
same,normalized growth,"locus YLR039C, strain RIC1, active compounds read low",0.983
same,normalized growth,"locus YLR058C, strain SHM2 (second series), active compounds read low",1.01
same,normalized growth,"locus YLR085C, strain ARP6, active compounds read low",1.03
same,normalized growth,"locus YLR262C, strain YPT6, active compounds read low",1
same,normalized growth,"locus YML094W, strain GIM5, active compounds read low",0.986
same,normalized growth,"locus YMR219W, strain ESC1, active compounds read low",0.994
same,normalized growth,"locus YMR263W, strain SAP30, active compounds read low",0.916
same,normalized growth,"locus YNL153C, strain GIM3, active compounds read low",1
same,normalized growth,"locus YNL298W, strain CLA4 (second series), active compounds read low",0.982
same,normalized growth,"locus YNL322C, strain KRE1, active compounds read low",0.997
same,normalized growth,"locus YNR030W, strain Alg12, active compounds read low",1.01
same,normalized growth,"locus YPL055C, strain LGE1, active compounds read low",0.893
same,normalized growth,"locus YPL241C, strain CIN2, active compounds read low",1
same,normalized growth,"locus YPR135W, strain CTF4, active compounds read low",1.06
COc1cc(OC)c2c(=O)c(-c3ccccc3)coc2c1,normalized growth,"locus YAL021C, strain ccr4, active compounds read low",0.991
same,normalized growth,"locus YAL026C, strain drs2, active compounds read low",0.895 (active)
same,normalized growth,"locus YAL030W, strain snc1, active compounds read low",0.991
same,normalized growth,"locus YBL061C, strain skt5, active compounds read low",0.958
same,normalized growth,"locus YBR009C, strain hhf1, active compounds read low",0.928
same,normalized growth,"locus YBR023C, strain chs3, active compounds read low",0.915
same,normalized growth,"locus YBR171W, strain sec66, active compounds read low",1.01
same,normalized growth,"locus YBR231C, strain swc5, active compounds read low",0.951
same,normalized growth,"locus YBR279W, strain paf1, active compounds read low",0.953
same,normalized growth,"locus YCL011C, strain gbp2, active compounds read low",0.936
same,normalized growth,"locus YCL016C, strain dcc1, active compounds read low",0.965
same,normalized growth,"locus YCL069W, strain vba3, active compounds read low",0.982
same,normalized growth,"locus YCR088W, strain abp1, active compounds read low",0.993
same,normalized growth,"locus YDL005C, strain med2, active compounds read low",1.04
same,normalized growth,"locus YDL040C, strain nat1, active compounds read low",0.99
same,normalized growth,"locus YDR001C, strain nth1, active compounds read low",0.994
same,normalized growth,"locus YDR069C, strain doa4, active compounds read low",1.02
same,normalized growth,"locus YDR137W, strain rgp1, active compounds read low",0.911
same,normalized growth,"locus YDR159W, strain sac3, active compounds read low",0.963
same,normalized growth,"locus YDR195W, strain ref2",1.22 [resistant] (active)
same,normalized growth,"locus YDR297W, strain sur2, active compounds read low",0.995
same,normalized growth,"locus YDR334W, strain swr1, active compounds read low",1
same,normalized growth,"locus YDR335W, strain msn5, active compounds read low",0.98
same,normalized growth,"locus YDR392W, strain spt3, active compounds read low",0.637 (active)
same,normalized growth,"locus YEL003W, strain gim4, active compounds read low",0.967
same,normalized growth,"locus YEL037C, strain rad23, active compounds read low",0.998
same,normalized growth,"locus YEL061C, strain CIN8 (second series), active compounds read low",1
same,normalized growth,"locus YER015W, strain faa2, active compounds read low",0.956
same,normalized growth,"locus YER016W, strain bim1, active compounds read low",1
same,normalized growth,"locus YER111C, strain swi4, active compounds read low",1.02
same,normalized growth,"locus YER155C, strain BEM2 (second series), active compounds read low",0.596 (active)
same,normalized growth,"locus YFR010W, strain ubp6, active compounds read low",1.01
same,normalized growth,"locus YGL167C, strain pmr1, active compounds read low",0.985
same,normalized growth,"locus YGL173C, strain kem1, active compounds read low",0.985
same,normalized growth,"locus YGL227W, strain vid30, active compounds read low",1
same,normalized growth,"locus YGL240W, strain doc1, active compounds read low",0.835 (active)
same,normalized growth,"locus YGL253W, strain hxk2, active compounds read low",0.935
same,normalized growth,"locus YHR013C, strain ard1, active compounds read low",0.974
same,normalized growth,"locus YHR027C, strain rpn1, active compounds read low",1
same,normalized growth,"locus YHR142W, strain chs7, active compounds read low",0.824 (active)
same,normalized growth,"locus YJL092W, strain hpr5, active compounds read low",0.994
same,normalized growth,"locus YJL095W, strain BCK1 (second series), active compounds read low",0.979
same,normalized growth,"locus YJL115W, strain asf1, active compounds read low",1
same,normalized growth,"locus YJL129C, strain trk1, active compounds read low",0.964
same,normalized growth,"locus YJL154C, strain vps35, active compounds read low",1
same,normalized growth,"locus YJL164C, strain tpk1, active compounds read low",0.935
same,normalized growth,"locus YJL166W, strain qcr8, active compounds read low",0.934
same,normalized growth,[1],0.997
same,normalized growth,"locus YKL160W, strain elf1, active compounds read low",0.93
same,normalized growth,"locus YKR026C, strain gcn3, active compounds read low",0.99
same,normalized growth,"locus YKR091W, strain srl3, active compounds read low",0.996
same,normalized growth,"locus YLL001W, strain dnm1, active compounds read low",0.941
same,normalized growth,"locus YLL026W, active compounds read low",0.99
same,normalized growth,"locus YLL041C, strain sdh2, active compounds read low",0.991
same,normalized growth,"locus YLR027C, strain aat2, active compounds read low",0.947
same,normalized growth,"locus YLR221C, strain rsa3, active compounds read low",0.947
same,normalized growth,"locus YLR258W, strain gsy2, active compounds read low",0.925
same,normalized growth,"locus YLR262C, strain YPT6 (second series), active compounds read low",0.91
same,normalized growth,"locus YLR320W, strain mms22, active compounds read low",0.87 (active)
same,normalized growth,"locus YLR342W, strain FKS1, active compounds read low",0.911
same,normalized growth,"locus YLR357W, strain rsc2, active compounds read low",1.03
same,normalized growth,"locus YLR370C, strain arc18, active compounds read low",0.939
same,normalized growth,"locus YLR384C, strain iki3, active compounds read low",1
same,normalized growth,"locus YML120C, strain ndi1, active compounds read low",0.946
same,normalized growth,"locus YMR058W, strain fet3, active compounds read low",0.978
same,normalized growth,"locus YMR125W, strain sto1, active compounds read low",0.971
same,normalized growth,"locus YMR129W, active compounds read low",0.999
same,normalized growth,"locus YMR205C, strain PFK2, active compounds read low",0.954
same,normalized growth,"locus YMR231W, strain pep5, active compounds read low",0.994
same,normalized growth,"locus YNL071W, strain lat1, active compounds read low",0.807 (active)
same,normalized growth,"locus YNL209W, strain ssb2, active compounds read low",0.984
same,normalized growth,"locus YNL248C, strain rpa49, active compounds read low",0.995
same,normalized growth,"locus YNL322C, strain KRE1 (second series), active compounds read low",0.972
same,normalized growth,"locus YNR049C, strain mso1, active compounds read low",1.01
same,normalized growth,"locus YOR001W, strain rrp6, active compounds read low",0.96
same,normalized growth,"locus YOR070C, strain gyp1, active compounds read low",0.976
same,normalized growth,"locus YOR080W, strain dia2, active compounds read low",1.01
same,normalized growth,"locus YOR083W, strain WHI5, active compounds read low",0.902
same,normalized growth,"locus YOR106W, strain vam3, active compounds read low",0.89
same,normalized growth,"locus YOR265W, strain rbl2, active compounds read low",1
same,normalized growth,"locus YOR270C, strain vph1, active compounds read low",0.767 (active)
same,normalized growth,"locus YOR290C, strain snf2, active compounds read low",0.893
same,normalized growth,"locus YPL051W, strain arl3, active compounds read low",0.936
same,normalized growth,"locus YPL078C, strain atp4, active compounds read low",0.933
same,normalized growth,"locus YPL106C, strain sse1, active compounds read low",1.01
same,normalized growth,"locus YPL240C, strain hsp82, active compounds read low",0.986
